From PubChem BioAssay AID1159580 (chemical genetic matrix, 2015)
“And” between values parts separate entries of the source, which are not always exact repeats. Equal entries are not always repeated. Hit rate of the full screen: of about 5,500 compounds, about 2,000 (36%) were called active. Inconclusive results (about 18%) are left out. No stated cut-off is given here; in the data, active means normalized growth mostly below about 0.91 (no sharp cut-off); inconclusive means no clear call, values can overlap the other calls; inactive means mostly above about 0.92. The list shows a part of the results.

Assay: chemical genetic growth profiling, strain panel (AID 1159580);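 further: tested at 20 µM; growth read once vehicle control cultures reached saturation at 30 °C; 1 = growth at the plate median or of vehicle wells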
Details: S. cerevisiae deletion strains, growth OD

Measured: normalized growth

CC1=CC(=O)c2ccccc2C1=O
active: locus YAL013W, strain DEP1, stronger effect = lower value 0.0548 | locus YAL026C, strain drs2, stronger effect = lower value 0.903 | locus YBR009C, strain hhf1, stronger effect = lower value 0.757 | locus YBR021W, strain FUR4, stronger effect = lower value 0.0857 | locus YBR229C, strain ROT2, stronger effect = lower value 0.076 | locus YCL011C, strain gbp2, stronger effect = lower value 0.864 | locus YCL029C, strain bik1, stronger effect = lower value 0.0624 | locus YDL035C, strain GPR1, stronger effect = lower value 0.0512 | locus YDL074C, strain BRE1, stronger effect = lower value 0.108 | locus YDL101C, strain DUN1, stronger effect = lower value 0.0567 | locus YDL134C, strain PPH21, stronger effect = lower value 0.046 | locus YDL185W, strain tfp1, stronger effect = lower value 0.0717 | locus YDL192W, strain arf1, stronger effect = lower value 0.0585 | locus YDR101C, strain arx1, stronger effect = lower value 0.0639 | locus YDR150W, strain NUM1, stronger effect = lower value 0.0617 | locus YDR162C, strain NBP2, stronger effect = lower value 0.054 | locus YDR195W, strain ref2 1.3 [resistant] | locus YDR318W, strain mcm21, stronger effect = lower value 0.0603 | locus YDR388W, stronger effect = lower value 0.0538 | locus YDR392W, strain spt3, stronger effect = lower value 0.539 | locus YDR502C, strain sam2, stronger effect = lower value 0.059 | locus YEL061C, strain CIN8, stronger effect = lower value 0.0492 | locus YER110C, stronger effect = lower value 0.0711 | locus YER155C, strain BEM2, stronger effect = lower value 0.076 | locus YER167W, strain BCK2, stronger effect = lower value 0.0494 | locus YGL078C, strain dbp3, stronger effect = lower value 0.294 | locus YGL086W, strain mad1, stronger effect = lower value 0.0543 | locus YGL240W, strain doc1, stronger effect = lower value 0.871 | locus YGL248W, strain PDE1, stronger effect = lower value 0.0439 | locus YGL253W, strain hxk2, stronger effect = lower value 0.887 | locus YGR078C, strain PAC10, stronger effect = lower value 0.0487 | locus YGR135W, strain pre9, stronger effect = lower value 0.0619 | locus YGR229C, strain SMI1, stronger effect = lower value 0.0566 | locus YGR252W, strain gcn5, stronger effect = lower value 0.168 | locus YHR013C, strain ard1, stronger effect = lower value 1.17 [resistant] | locus YHR030C, strain SLT2, stronger effect = lower value 0.0463 and 0.306 | locus YHR079C, strain IRE1 (second series), stronger effect = lower value 0.0572 | locus YHR079C, strain IRE1, stronger effect = lower value 0.291 | locus YHR094C, strain hxt1, stronger effect = lower value 0.0585 | locus YHR129C, strain ARP1, stronger effect = lower value 0.058 | locus YHR142W, strain chs7, stronger effect = lower value 0.838 | locus YHR200W, strain rpn10, stronger effect = lower value 0.0601 | locus YIL066C, strain RNR3, stronger effect = lower value 0.0506 | locus YIL073C, strain SPO22, stronger effect = lower value 0.117 | locus YIL125W, strain kgd1, stronger effect = lower value 0.419 | locus YIR030C, strain dcg1, stronger effect = lower value 0.0593 | locus YJL095W, strain BCK1, stronger effect = lower value 0.0528 and 0.292 | locus YJL134W, strain LCB3, stronger effect = lower value 0.0458 | locus YJL166W, strain qcr8, stronger effect = lower value 0.639 | locus YJL168C, strain set2, stronger effect = lower value 0.0804 | locus YJL187C, strain SWE1 (second series), stronger effect = lower value 0.0592 | locus YJR043C, strain POL32, stronger effect = lower value 0.0645 | locus YJR066W, strain TOR1, stronger effect = lower value 0.368
inactive: locus YAL021C, strain ccr4, stronger effect = lower value 1.02 | locus YAL030W, strain snc1, stronger effect = lower value 1.02 | locus YBL061C, strain skt5, stronger effect = lower value 1.03 | locus YBR023C, strain chs3, stronger effect = lower value 0.999 | locus YBR171W, strain sec66, stronger effect = lower value 1.03 | locus YBR231C, strain swc5, stronger effect = lower value 0.955 | locus YBR279W, strain paf1, stronger effect = lower value 0.971 | locus YCL016C, strain dcc1, stronger effect = lower value 0.933 | locus YCL061C, strain MRC1, stronger effect = lower value 0.932 | locus YCL069W, strain vba3, stronger effect = lower value 0.967 | locus YCR088W, strain abp1, stronger effect = lower value 1.03 | locus YDL005C, strain med2, stronger effect = lower value 1.03 | locus YDL040C, strain nat1, stronger effect = lower value 1.03 | locus YDR001C, strain nth1, stronger effect = lower value 1.04 | locus YDR069C, strain doa4, stronger effect = lower value 1.03 | locus YDR137W, strain rgp1, stronger effect = lower value 0.916 | locus YDR159W, strain sac3, stronger effect = lower value 0.983 | locus YDR297W, strain sur2, stronger effect = lower value 0.988 | locus YDR334W, strain swr1, stronger effect = lower value 1.01 | locus YDR335W, strain msn5, stronger effect = lower value 1.01 | locus YEL003W, strain gim4, stronger effect = lower value 0.938 | locus YEL037C, strain rad23, stronger effect = lower value 0.994 | locus YEL061C, strain CIN8 (second series), stronger effect = lower value 1.02 | locus YER015W, strain faa2, stronger effect = lower value 0.971 | locus YER016W, strain bim1, stronger effect = lower value 1.02 | locus YER111C, strain swi4, stronger effect = lower value 1.02 | locus YER155C, strain BEM2 (second series), stronger effect = lower value 0.993 | locus YFR010W, strain ubp6, stronger effect = lower value 0.989 | locus YGL167C, strain pmr1, stronger effect = lower value 1.04 | locus YGL173C, strain kem1, stronger effect = lower value 0.987 | locus YGL227W, strain vid30, stronger effect = lower value 0.974 | locus YHR027C, strain rpn1, stronger effect = lower value 0.997 | locus YJL092W, strain hpr5, stronger effect = lower value 1.02 | locus YJL095W, strain BCK1 (second series), stronger effect = lower value 1.02 | locus YJL115W, strain asf1, stronger effect = lower value 1.03 | locus YJL129C, strain trk1, stronger effect = lower value 1.02 | locus YJL154C, strain vps35, stronger effect = lower value 1.03 | locus YJL164C, strain tpk1, stronger effect = lower value 0.934
